Compounds with a hit are over-represented: about 1.4% of the library has one in this group of screens.
INS-1E GSIS act: primary screen for activators of insulin secretion dependent on glucose, INS-1E cells, GLuc reporter luminescence. activation, % at 16.6 µM. AID 743287. actives 0.61% (n = 370,000). INS-1E GLuc reporter insulin secretion, 2-3 h;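 active = lowest replicate activation of at least 40%, so every replicate reaches that level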;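 note: 0% = median of neutral control wells and 100% = median of IBMX positive control wells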
RAD54 inh: RAD54 (human) branch migration inhibition. Q92698. AID 602329. RAD54 Holliday junction branch migration, FAM/BHQ fluorescence. inhibition, % at 10.4 µM. actives 0.14% (n = 360,000);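 active = mean normalized replicate activity at least 40 and at least half of replicates scoring 40 or more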;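 note: 0% = median of neutral control wells and 100% = median of positive control wells; inhibitors cause a drop in the FAM fluorescence signal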
MLL AF4-AF9 inh: inhibitors of human MLL-AF4/AF9 interaction; actives 0.47% (n = 350,000); AID 651704; inhibition, % at 10 µM; P42568; AlphaScreen, biotin-AF4 peptide binding to FLAG-AF9;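 active = every replicate reaching a set inhibition limit, whatever the replicate mean, cut at about 25% in these data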;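 note: 0% = plate neutral control median and 100% = total signal loss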
RAD52 inh: RAD52 (human) annealing inhibition; P43351; recombinant RAD52 DNA annealing, FRET fluorescence; inhibition, % at 18.7 µM; actives 0.46% (n = 360,000);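 active = every replicate showing at least 50% inhibition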
PGC1a acetyl inh: modulators of PGC1a acetylation | U2OS PGC1a acetylation, AlphaScreen anti-acetyl-lysine; with virally co-expressed GCN5 acetyltransferase | inhibition, % at 15.6 µM | actives 0.17% (n = 350,000) | AID 651687;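 active = every replicate shows inhibition of at least 40%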;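 note: 0% = neutral control wells and 100% = positive control wells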
ERAP1 inh: blocks human ERAP1 aminopeptidase activity; inhibition, % at 10.7 µM; actives 0.15% (n = 340,000); recombinant ERAP1, Leu-AMC fluorescence, 60 min; AID 652197; Q9NZ08;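 active = mean replicate inhibition of at least 30%, or all replicates individually reaching that 30% level; inactive = mean below 30% and not every replicate reaching it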;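 note: 0% = neutral control wells and 100% = L-leucinethiol positive control wells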
Active calls of the source: *; . = no result given; ! = a repeat was not active.

SMILES	INS-1E GSIS act	RAD54 inh	MLL AF4-AF9 inh	RAD52 inh	PGC1a acetyl inh	ERAP1 inh
CCCC[C@@H]1CNC(=O)C(=O)N1CCCCC1CCCCC1	-35	.	-4	-12	.	6
CC(C)COC(=O)N1C[C@H](O)C[C@H]1C(=O)Nc1ccc(Cl)cc1	120*	-4	1	-15	-2	-2
C[C@H](CO)N1C[C@H](C)[C@@H](CN(C)C(=O)C2CC2)Oc2cc(C3=CCCC3)ccc2S1(=O)=O	-9	.	.	.	-15	.
COc1ccc(N2CCCC2)c(NC(=O)c2ccc([N+](=O)[O-])o2)c1	26	9	32*	-20	.	1
C[C@H](CO)N1C[C@H](C)[C@@H](CN(C)Cc2ccccc2)Oc2c(NC(=O)Cc3cn(C)c4ccccc34)cccc2C1=O	-7	.	.	.	.	.
CO[C@@H]1CN(C)C(=O)c2cc(NC(=O)NC3CCCCC3)ccc2OC[C@H](C)N(CCc2ccccc2)C[C@H]1C	-42	-1	4	5	3	2
CCC(=O)N1[C@@H](CO)[C@H](c2ccccc2)C12CN(C(=O)c1ccc(F)cc1)C2	1	.	-1	-7	-2	-3
COc1ccc(/C=N/NC(=O)c2ccc(NC(=O)c3cccc([N+](=O)[O-])c3)cc2)c(OC)c1	10	.	-3	-15	97*	-2
CO[C@H]1CN(C)C(=O)c2ccc(NC(=O)Nc3ccc(Cl)c(Cl)c3)cc2OC[C@H](C)NC[C@H]1C	3	-2	14	39	.	-1
CN(c1cccc(NS(=O)(=O)c2cccs2)c1)S(C)(=O)=O	.	9	.	.	51*	.
CNC(=O)C[C@@H]1CC[C@H]2[C@@H](COc3ccc(NC(=O)NC(C)C)cc3C(=O)N2C)O1	7	5	.	.	-7	.
CCOc1ccc(N)c(SSc2cc(OCC)ccc2N)c1	10	-6	1	-8	.	38*
S=c1[nH]nc(-c2ccccc2Cl)n1/N=C/C=C/c1ccco1	6	6	47*	-18	10	8
O=C(COC(=O)c1ccccc1NC(=O)c1ccccc1)c1cccc([N+](=O)[O-])c1	69*	.	.	.	.	.
CCN(CC)C(=O)c1ccccc1NS(=O)(=O)c1ccc(C)cc1	43*	8	.	.	-5	.
CCOc1ncccc1C(=O)NC(C)CCc1ccccc1 (stereo not drawn)	51*	-1	0	5	3	0
CO[C@H]1CN(C)C(=O)c2cc(NC(=O)Nc3ccccc3)ccc2OC[C@@H](C)N(C(=O)Nc2c(C)noc2C)C[C@H]1C	16	-2	1	7	9	2
COc1ccc(OC)c(NC2=C(Cl)C(=O)N(Cc3ccccc3)C2=O)c1	10	-27	27*	-10	.	-2
COc1ccc(C)c(-n2c(=O)n(Cc3ccccc3)c(=O)c3[nH]cnc32)c1	63*	3	1	-13	4	-1
C[C@@H]1CCCCO[C@@H](CN(C)Cc2ccccc2)[C@H](C)CN([C@H](C)CO)C(=O)c2cc(NS(=O)(=O)c3ccc(Cl)cc3)ccc2O1	-20	2	9	61*	2	-2
C[C@@H]1CCCCO[C@H](CN(C)C(=O)Nc2cccc3ccccc23)[C@@H](C)CN([C@@H](C)CO)C(=O)c2cc(NS(=O)(=O)c3ccccc3)ccc2O1	-4	.	2	11	-10	3
CC(C)CC(=O)Nc1cccc(-c2nc3ncccc3o2)c1	41*	0	-3	-20	0	1
O=C(c1cc2ccccc2o1)N(Cc1nnc(-c2ccccc2Cl)o1)C1CC1	-5	1	-14	-94	-5	3
O=C(C[C@H]1C[C@H](C(=O)N2CCCCC2)[C@@]2(CCc3ccccc3)c3[nH]c4cc(-c5ccco5)ccc4c3CCN2C1=O)NCCN1CCOCC1	0	-5	26*	-11	-5	2
Oc1ccc2c(c1)OCC1(O)Cc3cc(O)c(O)cc3C21 (stereo not drawn)	0	-16	26*	-24	-2	7
SMILES	INS-1E GSIS act	RAD54 inh	MLL AF4-AF9 inh	RAD52 inh	PGC1a acetyl inh	ERAP1 inh
CNC[C@@H]1Oc2ccc(NS(=O)(=O)c3c(C)noc3C)cc2C(=O)N([C@@H](C)CO)C[C@H]1C	17	-1	-6	-16	14	0
COc1nc(Nc2ccccc2)nc(OC)n1	41*	7	0	-22	2	2
Cc1noc(C)c1NC(=O)N[C@@H]1C=C[C@@H](CC(=O)N2CCCCC2)O[C@@H]1CO	7	3	1	8	6	-2
Fc1ccc(F)c(CN2[C@@H]3CNC[C@H]2C3c2ccc(-c3ccncc3)cc2)c1 (stereo partly drawn)	0	.	26*!	81*!	.	1
CCc1cc2c(COC(=O)c3cccc(S(C)(=O)=O)c3)cc(=O)oc2cc1O	50*	-4	1	-56	-22	1
CCCNC(=O)C[C@H]1CC[C@H]2[C@H](COc3ccc(NS(=O)(=O)CC)cc3C(=O)N2C)O1	6	1	-2	11	-7	-1
Cc1nnc(SCC(=O)Nc2cc(Cl)ccc2Cl)n1CC1CCCO1 (stereo not drawn)	73*	1	-2	-12	.	-1
COc1ccc(C(=O)Nc2nnc(-c3cccs3)s2)cc1	72*	13	.	.	0	.
CC(=O)N(C)C[C@H]1Oc2ncc(C#CC(C)(C)O)cc2C(=O)N([C@@H](C)CO)C[C@H]1C	8	6	-22	19	-7	-1
N/C(=N/O)c1nc(N2CCCCC2)nc(N2CCCCC2)n1	.	11	.	.	-11	.
COc1ccc(Cn2c(=O)c3[nH]cnc3n(-c3ccccc3C)c2=O)cc1	64*	.	-1	-13	.	-2
CCC(OC(=O)c1ccc(S(C)(=O)=O)c([N+](=O)[O-])c1)C(=O)NC1C2CC3CC(C2)CC1C3 (stereo not drawn)	27	-2	-3	-8	.	-3
O=C(C[C@@H]1CC[C@@H]2[C@H](COC[C@H](O)CN2S(=O)(=O)c2ccccc2)O1)NCc1ccc(-c2ccccc2)cc1	-6	-1	6	18	-9	1
CC(C)CC(=O)/C(=C\c1ccc(Cl)cc1Cl)n1cncn1	.	-2	.	.	60*	.
CCCN(Cc1nnc(-c2ccccc2Cl)o1)C(=O)c1cc2ccccc2o1	63*	11	-2	-28	.	-5
COc1ccc(N2C(=O)C(Cl)=C(N3CCOCC3)C2=O)cc1	10	-8	1	-7	-8	2
CO/N=C/C(C#N)=C/c1ccc(OC)c(OC)c1	60*	.	7	-8	.	-5

Screening results: PubChem, Broad Institute
